Compound activity (PubChem BioAssay)
A selection: hits, their analogues and other compounds. The true share with any hit is near 11%.
Pf growth 96h: Primary qHTS for delayed death inhibitors of the malarial parasite plastid, 96 hour incubation; AID 504834, 2011; Potency, µM (highest dose often 28.7 µM), inactives show top-dose activity change, negative = inhibition, actives largely listed as inhibitors; 6.9% of 320,000 active; P. falciparum luciferase reporter growth, 96 h; further: on the % scale 0 is the no-effect control and ±100 the full control effect
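P. falciparum expressing integrated firefly luciferase, in erythrocytes at 2% hematocrit, 0.05% parasitemia, incubated with compounds 96 h at 37 C, 5% CO2. Growth inhibition read as loss of luminescence; two-generation exposure targets delayed-death apicoplast inhibitors.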
Pf growth 48h: Primary qHTS for delayed death inhibitors of the malarial parasite plastid, 48 hour incubation. Potency, µM (doses to about 28.7 µM), for the others: at the top dose activity change, negative = inhibition, hits mostly inhibitors. AID 504832, 2011. 5.9% of 310,000 active. P. falciparum luciferase growth in erythrocytes, 48 h; further: on the % scale 0 is the no-effect control and ±100 the full control effect
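Luminescence readout; reporter = integrated firefly luciferase in P. falciparum. RBC culture at 2% hematocrit, 0.1% parasitemia final, 37 C/5% CO2; decreased signal taken as growth inhibition.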
AMA1-RON2 inh: qHTS for Inhibitors of AMA1-RON; Towards Development of Antimalarial Drug Lead: Primary Screen | Plasmodium falciparum AMA1 (3D7) - RON2 peptide interaction | AlphaScreen AMA1-biotinylated RON2 peptide binding | Potency, µM (top dose mostly 58.2 µM), for inactives: at the top dose activity change, negative = inhibition, hits mostly inhibitors | 0.2% of 360,000 active | AID 720542, 2013;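 further: 0% = vehicle wells and -100% = peptide control; nearly all actives have a fitted effect of over 45% in size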
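AMA1 (3D7) with his tag at 25 nM final met compounds first, then biotinylated RON2 peptide at 25 nM; detection used donor plus acceptor beads, 10 µg/mL apiece, read by AlphaScreen after 30 min at room temperature.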
Sm TGR block: qHTS Assay for the Inhibitors of Schistosoma Mansoni Peroxiredoxins; AID 485364, 2010; Potency, µM (top dose mostly 114 µM), without a hit: top-dose activity change, negative = inhibition, actives largely listed as inhibitors; purified TGR, DTNB reduction, TNB absorbance 405 nm; Schistosoma mansoni thioredoxin glutathione reductase (TGR), Q962Y6; 3% of 360,000 active; further: on the % scale 0 is the no-effect control and ±100 the full control effect; nearly all actives have a fitted effect of over 60% in size
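Kinetic colorimetric format: TGR-catalysed, NADPH-driven DTNB reduction monitored via TNB absorbance. Enzyme dispensed at 20 nM; compound exposure 15 min at room temperature before reaction start.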
NS1 function inh: qHTS Assay for Inhibitors of Influenza NS1 Protein Function. Potency, µM (doses to about 46.1 µM), without a hit: at the top dose activity, positive = more growth. 0.4% of 270,000 active; calls by dose curve; further: actives are rising curves; nearly all actives have a fitted effect of over 50% in size
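Compounds were scored for reversing the slow growth caused by influenza A NS1 in S. cerevisiae, measured by optical density at 600 nm. Assay medium contained 2% galactose at pH 6.0; NS1-free yeast of the same strain were the positive control.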
* = called active by the depositor; [ ] = remark or other dose. Unless noted, the call rests on the fitted dose curve; in most records, active means well fitted curve in the direction sought with a large enough effect; inconclusive means small, poorly fitted or top-dose-only effect, or another doubt; inactive means no such curve, though single readings can be large; an effect the other way counts as inactive or inconclusive. Potency means the concentration at half of the fitted maximal effect.

How did Nc1cc(Cl)c(NC2=NCCN2)c(Cl)c1 do in these assays?
Pf growth 96h: 1%; Pf growth 48h: 1%; NS1 function inh: -4%

What do the screens show for `OCC1(CCOc2ccccc2)CCN(Cc2ccc3c(c2)OCCO3)CC1`?
Pf growth 96h: 12µM*; Pf growth 48h: -10%; AMA1-RON2 inh: -7%; Sm TGR block: 19%; NS1 function inh: -5%

What do the screens show for `N#CCC(=O)Nc1nc(-c2ccc3c(c2)OCCO3)cs1`?
Pf growth 96h: 10µM*; Pf growth 48h: 23%; AMA1-RON2 inh: 18%; Sm TGR block: -1%; NS1 function inh: 17%

How did CN(C)S(=O)(=O)c1ccc(NC(=O)CCNC(=O)c2ccco2)cc1 do in these assays?
Pf growth 96h: 9%; Pf growth 48h: 21%; AMA1-RON2 inh: -27%; Sm TGR block: -1%; NS1 function inh: -14%

What do the screens show for `Cc1cc(=O)n2nc(N3CCC(C(=O)Nc4c(C)cccc4C)CC3)sc2n1`?
Sm TGR block: -3%

How did O=C(Nc1ccc(Cl)cc1C(=O)O)c1ccc2c(c1)C(=O)N(Cc1ccco1)C2=O do in these assays?
Pf growth 96h: 11%; Pf growth 48h: -5%; AMA1-RON2 inh: -15%; Sm TGR block: 50µM*; NS1 function inh: -34%

What do the screens show for `O=c1c2ccccc2oc2cc(-c3ccc(CN4CCOCC4)cc3)ccc12`?
Pf growth 96h: -16%; Pf growth 48h: 32%; AMA1-RON2 inh: -20%; Sm TGR block: inconclusive

How did CCN(C(=O)CCS(=O)(=O)c1cccc2nsnc12)c1cccc(C)c1 do in these assays?
Pf growth 96h: -5%; Pf growth 48h: -17%; AMA1-RON2 inh: 3%; Sm TGR block: inconclusive; NS1 function inh: 8%

What do the screens show for `COc1ccc(C(=O)NCC(c2cccs2)N2CCc3ccccc32)cc1OC` (centres undefined)?
Pf growth 96h: inconclusive; Pf growth 48h: inconclusive; AMA1-RON2 inh: inconclusive; Sm TGR block: 0%

What do the screens show for `O=C(c1ccccc1)N1CCN(C2c3cccc4cccc(c34)C2NS(=O)(=O)c2ccccc2)CC1` (centres undefined)?
Pf growth 96h: 4.1µM*; Pf growth 48h: 6.6µM*; AMA1-RON2 inh: -11%; Sm TGR block: -1%; NS1 function inh: inconclusive

How did CCC1=NN(C(=O)c2ccc(Br)cc2)C(O)(c2ccc(C)cc2)C1 (centres undefined) do in these assays?
Pf growth 96h: -17%; Pf growth 48h: 31%; AMA1-RON2 inh: 22%; Sm TGR block: 15%; NS1 function inh: -43%

How did COc1ccccc1N(C)S(=O)(=O)c1ccc(C(=O)Nc2nccs2)cc1 do in these assays?
Pf growth 96h: inconclusive; Pf growth 48h: 15µM*; AMA1-RON2 inh: 96%; Sm TGR block: 0%

Results for O=C(NC(Cc1ccccc1)C(=O)O)/C(=C/c1ccccc1)NC(=O)c1ccco1 (centres undefined) ?
Pf growth 96h: 5.2µM*; Pf growth 48h: 25%; AMA1-RON2 inh: 6%; Sm TGR block: -2%; NS1 function inh: inconclusive

Results for Cc1cc(C)nc(Nc2ncc(O)n2-c2ccccc2)n1 ?
Pf growth 96h: inconclusive; Pf growth 48h: 41%; AMA1-RON2 inh: 3%; Sm TGR block: -12%; NS1 function inh: -8%

Results for COCCCn1c(SCCc2ccccc2)nc2cc(OC)c(OC)cc2c1=N ?
Pf growth 96h: 9.3µM*; Pf growth 48h: 12µM*; AMA1-RON2 inh: 0%; Sm TGR block: -6%

Results for CC(NC(=O)CSc1nc2c(c(C(F)(F)F)n1)CCc1ccccc1-2)c1ccccc1 (centres undefined) ?
Pf growth 96h: -4%; Pf growth 48h: 7.4µM*; AMA1-RON2 inh: -13%; Sm TGR block: 16%; NS1 function inh: 4%

How did COc1ccc(C(C(=O)NC2CCCC2)N(Cc2cccnc2)C(=O)c2snc(C(N)=O)c2N)cc1 (centres undefined) do in these assays?
Pf growth 96h: 13µM*; Pf growth 48h: 12µM*; AMA1-RON2 inh: 0%; Sm TGR block: -5%; NS1 function inh: 5%

What do the screens show for `COc1cc(-c2noc(C)c2C#CC2(N)CCCCC2)cc(OC)c1OC`?
Pf growth 96h: 1.9µM*; Pf growth 48h: inconclusive; AMA1-RON2 inh: -3%; Sm TGR block: -9%; NS1 function inh: 18%

Results for COc1cc2cc(CN(C(=O)NC3CCCCC3)C3CCCC3)c(=O)[nH]c2cc1OC ?
Pf growth 96h: inconclusive; Pf growth 48h: 12µM*; AMA1-RON2 inh: 3%; Sm TGR block: 1%; NS1 function inh: -21%

Results for CN(C)c1ccc(C(=O)NCc2ccc3c(c2)CCN3C(=O)c2ccccc2)cc1 ?
Sm TGR block: -2%

How did CN1CCN(c2c(F)cc3c(=O)c(C(=O)O)cn4c3c2SCC4)CC1 do in these assays?
Pf growth 96h: 5.2µM*; Pf growth 48h: inconclusive; AMA1-RON2 inh: 12%; Sm TGR block: 2%; NS1 function inh: 2%

Results for COC(=O)c1cc2sc(Cl)cc2n1Cc1cc(C)ccc1C ?
Sm TGR block: 2%

Results for c1ccc(Cn2ncc3c(N4CCN(c5ccccc5)CC4)ncnc32)cc1 ?
AMA1-RON2 inh: 1%

Results for COc1ccc(S(=O)(=O)Nc2ccc3c(c2)N(C(C)=O)CCC3)cc1F ?
Sm TGR block: 1%

What do the screens show for `O=c1[nH]c(SCc2ccc(OC(F)(F)F)cc2)nc2c1CCC2`?
AMA1-RON2 inh: 12%

What do the screens show for `CC(C)CN(C(=O)c1ccc(N2CCCC2=O)cc1)c1c(N)n(Cc2ccccc2)c(=O)[nH]c1=O`?
Pf growth 96h: inconclusive; Pf growth 48h: inconclusive; AMA1-RON2 inh: 24%; Sm TGR block: 40µM*
